About 2,000 (36%) of roughly 5,500 compounds were called active. Not shown: some 18% with an inconclusive outcome. No stated cut-off is given here; in the data, active means normalized growth mostly below about 0.91 (no sharp cut-off); inconclusive means no clear call, values can overlap the other calls; inactive means mostly above about 0.92. Some of the results follow.
Assay: chemical genetic growth profiling, strain panel (AID 1159580);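 further: tested at 20 µM; growth read once vehicle control cultures reached saturation at 30 °C; 1 = growth at the plate median or of vehicle wells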
Details: growth OD
[1] = S. cerevisiae deletion strains, locus YAL013W, strain DEP1, stronger effect = lower value
[2] = S. cerevisiae deletion strains, locus YBR229C, strain ROT2, stronger effect = lower value
[3] = S. cerevisiae deletion strains, locus YDL101C, strain DUN1, stronger effect = lower value
[4] = S. cerevisiae deletion strains, locus YDR150W, strain NUM1, stronger effect = lower value
[5] = S. cerevisiae deletion strains, locus YEL061C, strain CIN8, stronger effect = lower value
[6] = S. cerevisiae deletion strains, locus YGR078C, strain PAC10, stronger effect = lower value
[7] = S. cerevisiae deletion strains, locus YHR030C, strain SLT2, stronger effect = lower value
[8] = S. cerevisiae deletion strains, locus YHR087W, strain rtc3, stronger effect = lower value
[9] = S. cerevisiae deletion strains, locus YJL187C, strain SWE1, stronger effect = lower value
[10] = S. cerevisiae deletion strains, locus YJR043C, strain POL32, stronger effect = lower value
[11] = S. cerevisiae deletion strains, locus YJR075W, strain HOC1, stronger effect = lower value
[12] = S. cerevisiae deletion strains, locus YLR039C, strain RIC1, stronger effect = lower value
[13] = S. cerevisiae deletion strains, locus YLR058C, strain SHM2 (second series), stronger effect = lower value
[14] = S. cerevisiae deletion strains, locus YLR085C, strain ARP6, stronger effect = lower value
[15] = S. cerevisiae deletion strains, locus YLR262C, strain YPT6, stronger effect = lower value
[16] = S. cerevisiae deletion strains, locus YML094W, strain GIM5, stronger effect = lower value
[17] = S. cerevisiae deletion strains, locus YMR219W, strain ESC1, stronger effect = lower value
[18] = S. cerevisiae deletion strains, locus YMR263W, strain SAP30, stronger effect = lower value
[19] = S. cerevisiae deletion strains, locus YMR307W, strain GAS1, stronger effect = lower value
[20] = S. cerevisiae deletion strains, locus YNL153C, strain GIM3, stronger effect = lower value
[21] = S. cerevisiae deletion strains, locus YNL298W, strain CLA4 (second series), stronger effect = lower value
[22] = S. cerevisiae deletion strains, locus YNL322C, strain KRE1, stronger effect = lower value
[23] = S. cerevisiae deletion strains, locus YNR030W, strain Alg12, stronger effect = lower value
[24] = S. cerevisiae deletion strains, locus YPL055C, strain LGE1, stronger effect = lower value
[25] = S. cerevisiae deletion strains, locus YPL241C, strain CIN2, stronger effect = lower value
[26] = S. cerevisiae deletion strains, locus YPR135W, strain CTF4, stronger effect = lower value

Measured: normalized growth

CCc1cccc(C)c1NC(=O)CC(C)(C)CC(=O)O
inactive: [1] 0.988 | [2] 0.994 | [3] 1.02 | [4] 0.981 | [5] 0.992 | [6] 0.99 | S. cerevisiae deletion strains, locus YGR229C, strain SMI1, stronger effect = lower value 0.992 | [7] 0.989 | [8] 1.01 | [9] 0.996 | [10] 0.995 | [11] 1.01 | S. cerevisiae deletion strains, locus YKL190W, strain CNB1, stronger effect = lower value 0.987 | [12] 1.03 | [13] 0.996 | [14] 0.966 | [15] 1.02 | [16] 1.06 | [17] 0.996 | [18] 0.967 | [19] 0.983 | [20] 1.01 | [21] 1.01 | [22] 0.992 | [23] 1 | [24] 1.02 | [25] 1.01 | [26] 1.06

O=C(Nc1cc(C(F)(F)F)cc(C(F)(F)F)c1)C(c1ccccc1)C1CCCC1 (stereo unspecified)
inactive: [1] 1.02 | [2] 1.01 | [3] 1.02 | [4] 1.02 | [5] 0.969 | [6] 1.03 | [7] 1.06 | [8] 1 | [9] 1.02 | [10] 1.01 | [11] 1.03 | [12] 1.04 | [13] 1 | [14] 1.01 | [15] 0.998 | [16] 1.02 | [17] 1 | [18] 1.02 | [19] 1.04 | [20] 1.01 | [21] 1.03 | [22] 1.01 | [23] 1.01 | [24] 1.03 | [25] 1.03 | [26] 1.01 | S. cerevisiae strains, strain wild type, stronger effect = lower value 1

FC(F)(F)c1cc(NC(=S)SCCSC(=S)Nc2cc(C(F)(F)F)cc(C(F)(F)F)c2)cc(C(F)(F)F)c1
inactive: S. cerevisiae deletion strains, locus YAR019C, strain CDC15, stronger effect = lower value 0.993 | S. cerevisiae deletion strains, locus YBL105C, strain PKC1, stronger effect = lower value 0.989 | S. cerevisiae deletion strains, locus YBR135W, strain CKS1, stronger effect = lower value 1 | S. cerevisiae deletion strains, locus YBR136W, strain MEC1, stronger effect = lower value 0.986 | S. cerevisiae deletion strains, locus YBR160W, strain CDC28, stronger effect = lower value 0.997 | S. cerevisiae deletion strains, locus YDL017W, strain CDC7, stronger effect = lower value 0.991 | S. cerevisiae deletion strains, locus YDL028C, strain MPS1, stronger effect = lower value 0.991 | [3] 1 | S. cerevisiae deletion strains, locus YDL108W, strain KIN28, stronger effect = lower value 0.99 | S. cerevisiae deletion strains, locus YDL132W, strain cdc53, stronger effect = lower value 0.988 | S. cerevisiae deletion strains, locus YDL214C, strain PRR2, stronger effect = lower value 0.889 | S. cerevisiae deletion strains, locus YDR052C, strain DBF4, stronger effect = lower value 1 | S. cerevisiae deletion strains, locus YDR054C, strain cdc34, stronger effect = lower value 0.994 | S. cerevisiae deletion strains, locus YDR226W, strain ADK1, stronger effect = lower value 0.994 | S. cerevisiae deletion strains, locus YDR477W, strain SNF1, stronger effect = lower value 0.951 | S. cerevisiae deletion strains, locus YER123W, strain YCK3, stronger effect = lower value 0.949 | S. cerevisiae deletion strains, locus YER133W, strain GLC7, stronger effect = lower value 0.911 | S. cerevisiae deletion strains, locus YFL009W, strain cdc4, stronger effect = lower value 1 | S. cerevisiae deletion strains, locus YFL029C, strain CAK1, stronger effect = lower value 0.994 | S. cerevisiae deletion strains, locus YFR003C, strain YPI1, stronger effect = lower value 0.993 | S. cerevisiae deletion strains, locus YFR019W, strain FAB1, stronger effect = lower value 1.01 | S. cerevisiae deletion strains, locus YFR028C, strain CDC14, stronger effect = lower value 0.993 | S. cerevisiae deletion strains, locus YGR040W, strain KSS1, stronger effect = lower value 0.951 | S. cerevisiae deletion strains, locus YGR052W, strain FMP48, stronger effect = lower value 1.04 | S. cerevisiae deletion strains, locus YGR092W, strain DBF2, stronger effect = lower value 0.993 | [7] 0.984 | S. cerevisiae deletion strains, locus YHR079C, strain IRE1, stronger effect = lower value 1.04 | S. cerevisiae deletion strains, locus YHR082C, strain KSP1, stronger effect = lower value 1.03 | S. cerevisiae deletion strains, locus YHR205W, strain SCH9, stronger effect = lower value 0.983 | S. cerevisiae deletion strains, locus YIL147C, strain SLN1, stronger effect = lower value 0.97 | S. cerevisiae deletion strains, locus YJL095W, strain BCK1, stronger effect = lower value 1.08 | S. cerevisiae deletion strains, locus YJL128C, strain PBS2, stronger effect = lower value 0.954 | S. cerevisiae deletion strains, locus YJL157C, strain FAR1, stronger effect = lower value 0.884 | S. cerevisiae deletion strains, locus YJR016C, strain ILV3, stronger effect = lower value 0.995 | S. cerevisiae deletion strains, locus YJR066W, strain TOR1 (second series), stronger effect = lower value 0.94 | S. cerevisiae deletion strains, locus YJR066W, strain TOR1, stronger effect = lower value 1.09 | S. cerevisiae deletion strains, locus YKL048C, strain ELM1, stronger effect = lower value 0.971 | S. cerevisiae deletion strains, locus YKL067W, strain YNK1, stronger effect = lower value 0.862 | S. cerevisiae deletion strains, locus YKL101W, strain HSL1, stronger effect = lower value 0.968 | S. cerevisiae deletion strains, locus YKL193C, strain SDS22, stronger effect = lower value 0.992 | S. cerevisiae deletion strains, locus YKL203C, strain TOR2, stronger effect = lower value 1.06 | S. cerevisiae deletion strains, locus YLR113W, strain HOG1, stronger effect = lower value 0.869 | S. cerevisiae deletion strains, locus YLR133W, strain CKI1, stronger effect = lower value 0.972 | S. cerevisiae deletion strains, locus YLR403W, strain SFP1, stronger effect = lower value 0.982 | S. cerevisiae deletion strains, locus YML070W, strain DAK1, stronger effect = lower value 0.908 | S. cerevisiae deletion strains, locus YMR001C, strain CDC5, stronger effect = lower value 0.997 | S. cerevisiae deletion strains, locus YMR205C, strain PFK2 (second series), stronger effect = lower value 0.988 | S. cerevisiae deletion strains, locus YMR277W, strain FCP1, stronger effect = lower value 0.986 | S. cerevisiae deletion strains, locus YNL006W, strain LST8, stronger effect = lower value 0.996 | S. cerevisiae deletion strains, locus YNL020C, strain ARK1, stronger effect = lower value 0.973 | S. cerevisiae deletion strains, locus YNL161W, strain CBK1, stronger effect = lower value 0.998 | S. cerevisiae deletion strains, locus YNL183C, strain NPR1, stronger effect = lower value 1.03 | S. cerevisiae deletion strains, locus YNL207W, strain RIO2, stronger effect = lower value 0.987 | S. cerevisiae deletion strains, locus YNL222W, strain SSU72, stronger effect = lower value 0.989 | S. cerevisiae deletion strains, locus YNL307C, strain MCK1 (second series), stronger effect = lower value 0.984 | S. cerevisiae deletion strains, locus YOL078W, strain AVO1, stronger effect = lower value 0.992 | S. cerevisiae deletion strains, locus YOL136C, strain PFK27, stronger effect = lower value 0.933 | S. cerevisiae deletion strains, locus YOR061W, strain CKA2, stronger effect = lower value 0.994 | S. cerevisiae deletion strains, locus YOR119C, strain RIO1, stronger effect = lower value 1.02 | S. cerevisiae deletion strains, locus YOR231W, strain MKK1, stronger effect = lower value 1.03 | S. cerevisiae deletion strains, locus YOR329C, strain SCD5, stronger effect = lower value 0.996 | S. cerevisiae deletion strains, locus YPL031C, strain PHO85, stronger effect = lower value 0.963 | S. cerevisiae deletion strains, locus YPL153C, strain RAD53, stronger effect = lower value 0.946 | S. cerevisiae deletion strains, locus YPL204W, strain HRR25, stronger effect = lower value 0.932 | S. cerevisiae deletion strains, locus YPL209C, strain IPL1, stronger effect = lower value 0.992 | S. cerevisiae deletion strains, locus YPL256C, strain CLN2, stronger effect = lower value 0.926 | S. cerevisiae deletion strains, locus YPR025C, strain CCL1, stronger effect = lower value 0.999 | S. cerevisiae deletion strains, locus YPR106W, strain ISR1, stronger effect = lower value 0.998 | S. cerevisiae deletion strains, locus YPR111W, strain DBF20, stronger effect = lower value 0.988 | S. cerevisiae deletion strains, strain NNK1, stronger effect = lower value 0.986 | S. cerevisiae deletion strains, strain TSCII, stronger effect = lower value 0.993

Source: PubChem BioAssay AID1159580 (chemical genetic matrix, 2015)
